Assay results reported in PubChem BioAssay (EPA / NIEHS).
Calls of active or inactive are those of the source. Rule for the calls: active = hit-call score of the fitted dose curve at least 0.9, where 1 is the maximum; inactive = score below 0.9.

biological target: Retinoic acid receptor alpha (Homo sapiens) (UniProt P10276); assay: ATG_DR5_RAR_CIS: Attagene CIS-FACTORIAL HepG2 Assay for human Retinoic Acid Receptor Alpha (RARE), DR5 submotif (AID 2282934); conditions: HepG2 Attagene cis-factorial RARE DR5 reporter, mRNA; actives raise or lower the signal
How it was run: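 Transfected HepG2 reporter cells are exposed to chemicals for 24 h. Then RNA is extracted and the DR5 element reporter transcript is measured by RT-PCR and capillary electrophoresis, with bidirectional curve fitting relative to DMSO.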

Sequence of Retinoic acid receptor alpha (Homo sapiens) (P10276 whole entry, looked up): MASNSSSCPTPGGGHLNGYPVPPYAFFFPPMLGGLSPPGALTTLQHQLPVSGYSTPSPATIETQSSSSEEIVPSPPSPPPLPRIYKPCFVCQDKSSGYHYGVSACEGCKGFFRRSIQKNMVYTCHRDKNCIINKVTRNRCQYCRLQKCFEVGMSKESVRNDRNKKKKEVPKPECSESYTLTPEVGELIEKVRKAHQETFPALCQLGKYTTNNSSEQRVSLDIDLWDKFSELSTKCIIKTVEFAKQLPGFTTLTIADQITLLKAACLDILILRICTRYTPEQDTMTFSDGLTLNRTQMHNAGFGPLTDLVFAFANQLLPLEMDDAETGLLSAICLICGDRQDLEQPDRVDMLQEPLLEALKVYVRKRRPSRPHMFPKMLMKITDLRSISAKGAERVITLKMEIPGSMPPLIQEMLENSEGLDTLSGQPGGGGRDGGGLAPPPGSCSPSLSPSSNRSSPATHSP

Structure (SMILES)	outcome
O=C(NC(=O)c1c(F)cccc1F)Nc1ccc(Oc2ccc(C(F)(F)F)cc2Cl)cc1F	inactive
[CH3][Sn]([Cl])([Cl])[Cl]	inactive
c1cc(OCC2CO2)ccc1Cc1ccc(OCC2CO2)cc1 (stereo not given)	inactive
[Cl][Sb]([Cl])[Cl]	inactive

biological target: Transcription factor E2F1 (Homo sapiens) (UniProt Q01094); assay: ATG_E2F_CIS: Attagene CIS-FACTORIAL HepG2 Assay for human E2F Transcription Factor 1 (AID 2282935); conditions: HepG2 Attagene cis-reporter, E2F reporter RNA transcripts; actives raise or lower the signal
How it was run: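 Multiplexed cis-reporter assay: HepG2, transient transfection, 24 h dosing, mRNA quantitation by labeled RT-PCR and CE.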

Sequence of Transcription factor E2F1 (Homo sapiens) (Q01094 whole entry, looked up): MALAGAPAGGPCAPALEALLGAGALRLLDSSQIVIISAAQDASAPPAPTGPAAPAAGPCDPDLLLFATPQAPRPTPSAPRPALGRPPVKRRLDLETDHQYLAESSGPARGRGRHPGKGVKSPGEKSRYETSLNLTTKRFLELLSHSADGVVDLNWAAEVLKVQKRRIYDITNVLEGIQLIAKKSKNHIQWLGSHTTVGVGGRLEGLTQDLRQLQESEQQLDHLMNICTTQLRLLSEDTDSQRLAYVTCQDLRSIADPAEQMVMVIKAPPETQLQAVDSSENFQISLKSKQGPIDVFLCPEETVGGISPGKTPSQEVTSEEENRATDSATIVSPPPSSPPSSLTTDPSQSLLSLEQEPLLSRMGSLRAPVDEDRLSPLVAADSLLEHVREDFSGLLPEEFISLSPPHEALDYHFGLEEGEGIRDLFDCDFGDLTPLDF

Structure (SMILES)	outcome	AC50
O=C(NC(=O)c1c(F)cccc1F)Nc1ccc(Oc2ccc(C(F)(F)F)cc2Cl)cc1F	inactive	
CCCCNP(N)(N)=S	inactive	
CC(=O)C=Cc1ccccc1	inactive	
CCC(=O)c1ccc(Cl)cc1	inactive	
C=CC(=O)OC	inactive	
N#CCNCC#N	inactive	
CN(C)N	inactive	
Nc1ccc(Cl)c(Cl)c1	inactive	
O=C(O)CCl	inactive	
CC(O)CN(CC(C)O)CC(C)O (stereo not given)	inactive	
Nc1cc(Cl)cc(Cl)c1	inactive	
O=[N+]([O-])c1ccc(Cl)cc1	inactive	
Cc1ccc(C)c2ccccc12	inactive	
[CH3][Sn]([Cl])([Cl])[Cl]	inactive	
CC(=O)c1cc2c(cc1C)C(C)(C)C(C)CC2(C)C (stereo not given)	inactive	
Nc1ccc(-c2ccc(N)c(N)c2)cc1N	inactive	
c1cc(OCC2CO2)ccc1Cc1ccc(OCC2CO2)cc1 (stereo not given)	inactive	
C=CC(=O)OCCCCOC(=O)C=C	inactive	
c1ccc2c(c1)CCCC2	inactive	
CCOC(=O)C1OC1(C)c1ccccc1 (stereo not given)	inactive	
[Cl][Sb]([Cl])[Cl]	inactive	
CC(C)[C@@H](C(=O)O[C@@H](C#N)c1cccc(Oc2ccccc2)c1)c1ccc(Cl)cc1	inactive	
C[C@]12CC[C@H]3[C@@H](CC[C@@]45O[C@@H]4C(O)=C(C#N)C[C@]35C)[C@@H]1CC[C@@H]2O	inactive	
O=[N+]([O-])c1cc([N+](=O)[O-])c2ccccc2c1	inactive	
O=C(O)C(Br)Br	inactive	
C=CC(=O)OCCO	inactive	
CCCCCCCCCCCCCCCC[N+](C)(C)C		24.2 µM (active)

tested on: not listed separately; assay: ATG_E_Box_CIS: Attagene CIS-FACTORIAL HepG2 Assay for human Enhancer Box (E-box) (AID 2282936); conditions: HepG2 E-box cis-reporter transcription, actives raise or lower the signal
How it was run: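 Multiplexed CIS reporter system in transiently transfected HepG2 cells measures native transcription factor activity. Reporter RNA after 24 h exposure is profiled by RT-PCR-capillary electrophoresis.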

Structure (SMILES)	outcome	AC50
CCCCCCCCCCCC#N	inactive	
O=C(NC(=O)c1c(F)cccc1F)Nc1ccc(Oc2ccc(C(F)(F)F)cc2Cl)cc1F	inactive	
CC1CCCC1.[C-]#[O+].[C-]#[O+].[C-]#[O+].[Mn]		16.8 µM (active)
CCCCNP(N)(N)=S	inactive	
CC(=O)C=Cc1ccccc1	inactive	
CCC(=O)c1ccc(Cl)cc1	inactive	
Nc1ccccc1C(=O)Oc1ccc2ccccc2c1	inactive	
C=CC(=O)OC	inactive	
CC(C)CCCCCCCOC(=O)c1ccccc1C(=O)OCCCCCCCC(C)C	inactive	
N#CCNCC#N	inactive	
CN(C)N	inactive	
CN1C[C@H](C(=O)N[C@]2(C)O[C@@]3(O)[C@@H]4CCCN4C(=O)[C@H](Cc4ccccc4)N3C2=O)C=C2c3cccc4[nH]cc(c34)C[C@H]21	inactive	
O=[N+]([O-])C=Cc1ccccc1		25.5 µM (active)
Nc1ccc(Cl)c(Cl)c1	inactive	
CCCCOP(=O)(O)OCCCC	inactive	
O=C(O)CCl	inactive	
CC(O)CN(CC(C)O)CC(C)O (stereo not given)	inactive	
Nc1cc(Cl)cc(Cl)c1	inactive	
O=[N+]([O-])c1ccc(Cl)cc1	inactive	

Structure (SMILES)	outcome	AC50
Cc1ccc(C)c2ccccc12	inactive	
C=CCO	inactive	
COC(=O)COc1ccc(Cl)cc1Cl	inactive	
[CH3][Sn]([Cl])([Cl])[Cl]	inactive	
CC(=O)c1cc2c(cc1C)C(C)(C)C(C)CC2(C)C (stereo not given)	inactive	
Nc1ccc(-c2ccc(N)c(N)c2)cc1N	inactive	
c1cc(OCC2CO2)ccc1Cc1ccc(OCC2CO2)cc1 (stereo not given)		53.2 µM (active)
C=CC(=O)OCCCCOC(=O)C=C		70.1 µM (active)
c1ccc2c(c1)CCCC2	inactive	
CCOC(=O)C1OC1(C)c1ccccc1 (stereo not given)	inactive	
[Cl][Sb]([Cl])[Cl]	inactive	
COc1ncc(F)c2nc(S(=O)(=O)Nc3c(F)cccc3F)nn12	inactive	
CC(C)[C@@H](C(=O)O[C@@H](C#N)c1cccc(Oc2ccccc2)c1)c1ccc(Cl)cc1	inactive	
C[C@]12CC[C@H]3[C@@H](CC[C@@]45O[C@@H]4C(O)=C(C#N)C[C@]35C)[C@@H]1CC[C@@H]2O	inactive	
O=[N+]([O-])c1cc([N+](=O)[O-])c2ccccc2c1		10.5 µM (active)
O=C(O)C(Br)Br	inactive	
C=CC(=O)OCCO	inactive	
CCCCCCCCCCCCCCCC[N+](C)(C)C		48.7 µM (active)

tested on: not listed separately; assay: ATG_M_61_CIS: Attagene CIS-FACTORIAL HepG2 Assay for M61 Transcription Factor (Internal Marker) (AID 2282937); conditions: HepG2 Attagene CIS-FACTORIAL M61 internal marker reporter; actives raise or lower the signal
How it was run: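 HepG2 cells transiently transfected with cis-element-driven multiple reporter transcription units, dosed for 24 h. Reporter mRNA measured by RT-PCR, 6-FAM primer-extension labelling, HpaI digestion and capillary electrophoresis; bidirectional fit versus DMSO baseline.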

Structure (SMILES)	outcome
CCCCCCCCCCCC#N	inactive
O=C(NC(=O)c1c(F)cccc1F)Nc1ccc(Oc2ccc(C(F)(F)F)cc2Cl)cc1F	inactive
CC1CCCC1.[C-]#[O+].[C-]#[O+].[C-]#[O+].[Mn]	inactive
CCCCNP(N)(N)=S	inactive
CC(=O)C=Cc1ccccc1	inactive
CCC(=O)c1ccc(Cl)cc1	inactive
Nc1ccccc1C(=O)Oc1ccc2ccccc2c1	inactive
C=CC(=O)OC	inactive
CC(C)CCCCCCCOC(=O)c1ccccc1C(=O)OCCCCCCCC(C)C	inactive
N#CCNCC#N	inactive
CN(C)N	inactive
CN1C[C@H](C(=O)N[C@]2(C)O[C@@]3(O)[C@@H]4CCCN4C(=O)[C@H](Cc4ccccc4)N3C2=O)C=C2c3cccc4[nH]cc(c34)C[C@H]21	inactive
O=[N+]([O-])C=Cc1ccccc1	inactive
Nc1ccc(Cl)c(Cl)c1	inactive
CCCCOP(=O)(O)OCCCC	inactive
O=C(O)CCl	inactive
CC(O)CN(CC(C)O)CC(C)O (stereo not given)	inactive
Nc1cc(Cl)cc(Cl)c1	inactive
O=[N+]([O-])c1ccc(Cl)cc1	inactive

Structure (SMILES)	outcome
Cc1ccc(C)c2ccccc12	inactive
C=CCO	inactive
COC(=O)COc1ccc(Cl)cc1Cl	inactive
[CH3][Sn]([Cl])([Cl])[Cl]	inactive
CC(=O)c1cc2c(cc1C)C(C)(C)C(C)CC2(C)C (stereo not given)	inactive
Nc1ccc(-c2ccc(N)c(N)c2)cc1N	inactive
c1cc(OCC2CO2)ccc1Cc1ccc(OCC2CO2)cc1 (stereo not given)	inactive
C=CC(=O)OCCCCOC(=O)C=C	inactive
c1ccc2c(c1)CCCC2	inactive
CCOC(=O)C1OC1(C)c1ccccc1 (stereo not given)	inactive
[Cl][Sb]([Cl])[Cl]	inactive
COc1ncc(F)c2nc(S(=O)(=O)Nc3c(F)cccc3F)nn12	inactive
CC(C)[C@@H](C(=O)O[C@@H](C#N)c1cccc(Oc2ccccc2)c1)c1ccc(Cl)cc1	inactive
C[C@]12CC[C@H]3[C@@H](CC[C@@]45O[C@@H]4C(O)=C(C#N)C[C@]35C)[C@@H]1CC[C@@H]2O	inactive
O=[N+]([O-])c1cc([N+](=O)[O-])c2ccccc2c1	inactive
O=C(O)C(Br)Br	inactive
C=CC(=O)OCCO	inactive
CCCCCCCCCCCCCCCC[N+](C)(C)C	inactive
